# From ChEMBL document CHEMBL3988442, “University of Dundee, Small-Polar-MMV Screening Library” (2021)
# For some of these results: Entries with a potency or affinity are not part of this list.
# How the values were obtained:
# Design in all cases: scale not given: direction of the effect not stated beside the values
# [1] = target: Protein translocase subunit SecA (Escherichia coli (strain K12)) (UniProt P10408); assay: Assay to Identify E. coli SecA ATPase Inhibitors; type: functional; settings: 30 µM
# [2] = target: T1, Ubiquitin-activating enzyme e1, putative (Leishmania donovani (strain BPK282A1)) (UniProt E9BSI1); assay: Leishmania donovani Ubiquitin Activating Enzyme (LdE1); type: functional; settings: 30 µM
# T1 sequence (whole entry): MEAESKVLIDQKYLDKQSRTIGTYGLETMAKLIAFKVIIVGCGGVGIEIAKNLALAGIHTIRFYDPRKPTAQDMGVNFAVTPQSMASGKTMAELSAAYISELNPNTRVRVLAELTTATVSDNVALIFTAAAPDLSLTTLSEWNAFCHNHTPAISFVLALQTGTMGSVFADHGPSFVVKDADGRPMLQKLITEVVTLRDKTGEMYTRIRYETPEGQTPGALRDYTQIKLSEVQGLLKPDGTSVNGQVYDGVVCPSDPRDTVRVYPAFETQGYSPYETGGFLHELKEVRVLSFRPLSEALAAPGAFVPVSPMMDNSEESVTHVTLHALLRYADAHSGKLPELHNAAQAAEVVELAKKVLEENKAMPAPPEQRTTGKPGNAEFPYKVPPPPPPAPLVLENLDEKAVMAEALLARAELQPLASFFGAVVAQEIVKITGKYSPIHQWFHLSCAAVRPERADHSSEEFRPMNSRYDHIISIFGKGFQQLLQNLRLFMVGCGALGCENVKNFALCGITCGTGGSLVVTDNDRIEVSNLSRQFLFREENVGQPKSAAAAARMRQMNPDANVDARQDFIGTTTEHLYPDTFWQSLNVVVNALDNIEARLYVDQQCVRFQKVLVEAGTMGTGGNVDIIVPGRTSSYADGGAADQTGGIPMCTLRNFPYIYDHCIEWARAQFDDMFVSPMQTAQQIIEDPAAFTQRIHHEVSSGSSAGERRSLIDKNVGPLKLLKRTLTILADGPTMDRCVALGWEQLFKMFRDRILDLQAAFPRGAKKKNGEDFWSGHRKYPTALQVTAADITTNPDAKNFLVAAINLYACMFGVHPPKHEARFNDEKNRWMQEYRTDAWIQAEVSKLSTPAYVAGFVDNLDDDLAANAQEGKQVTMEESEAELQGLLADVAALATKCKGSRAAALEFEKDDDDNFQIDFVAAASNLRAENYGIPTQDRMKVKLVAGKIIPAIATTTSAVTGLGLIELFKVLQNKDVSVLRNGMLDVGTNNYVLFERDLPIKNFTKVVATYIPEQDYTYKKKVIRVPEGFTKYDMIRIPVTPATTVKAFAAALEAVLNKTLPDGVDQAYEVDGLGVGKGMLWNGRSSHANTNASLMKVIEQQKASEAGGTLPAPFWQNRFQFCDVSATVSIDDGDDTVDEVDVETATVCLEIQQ
# [3] = target: AMP-activated protein kinase, AMPK (Homo sapiens) (UniProt P54646+O43741+P54619+Q9UGJ0+Q9Y478+Q13131+Q9UGI9); assay: AMP-dependent Kinase enzyme assay. An in vitro enzyme assay that detects ADP turnover that is directly proportional to AMPK activity. This uses naive AMPK that is activated during the assay with MK-8722; type: functional; settings: 30 µM
# [4] = target: Sialic acid-binding Ig-like lectin 9 (Homo sapiens) (UniProt Q9Y336); assay: Hs-Siglec9 ALPHAscreen SOP 20170721; settings: 10 µM
# Trypanosoma cruzi = assay: Trypanosoma cruzi phosphomannomutase and mannose-1-phosphate guanylyltransferase assay; type: functional; settings: 10 µM
# [5] = target: T2, Arginase-2, mitochondrial (Homo sapiens) (UniProt P78540); assay: in vitro enzyme assay to detect the production of urea directly proportional to the activity of Arginase II; type: functional; settings: 33.3 µM; also: in the data most compounds retested in dose-response had high values
# T2 sequence (whole entry): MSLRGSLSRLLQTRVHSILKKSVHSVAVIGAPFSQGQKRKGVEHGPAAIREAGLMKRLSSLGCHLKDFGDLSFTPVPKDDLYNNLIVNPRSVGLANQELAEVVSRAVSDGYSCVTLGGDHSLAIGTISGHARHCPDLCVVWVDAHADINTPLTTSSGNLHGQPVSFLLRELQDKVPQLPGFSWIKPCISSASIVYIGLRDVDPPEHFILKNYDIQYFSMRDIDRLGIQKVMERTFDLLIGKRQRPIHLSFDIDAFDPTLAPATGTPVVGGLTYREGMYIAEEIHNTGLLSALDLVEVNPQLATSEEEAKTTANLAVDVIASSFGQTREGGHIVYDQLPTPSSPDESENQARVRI
# [6] = target: T3, Proteasome subunit beta (Trypanosoma cruzi) (UniProt O96673); assay: Trypanosoma cruzi proteasome chymotrypsin-like activity (TcProtChymo) assay.; also: in the data most compounds retested in dose-response had high values; type: functional; settings: 9.37 µM
# T3 sequence (whole entry): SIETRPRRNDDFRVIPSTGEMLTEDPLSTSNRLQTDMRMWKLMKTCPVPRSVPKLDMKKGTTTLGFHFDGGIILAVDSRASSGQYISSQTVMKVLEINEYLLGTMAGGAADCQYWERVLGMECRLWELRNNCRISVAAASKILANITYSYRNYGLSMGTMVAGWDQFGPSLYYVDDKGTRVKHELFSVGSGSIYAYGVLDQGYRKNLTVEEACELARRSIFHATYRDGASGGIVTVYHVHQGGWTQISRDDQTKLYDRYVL
# Homo sapiens = organism: Homo sapiens; assay: To identify inhibition of the IFN signalling (Jak-Stat) pathway via expression of an eGFP reporter gene under the control of an IFN-stimulated response element (ISRE) containing MxA promoter.; type: functional; settings: 30 µM
# [7] = target: T4, Tyrosyl-tRNA synthetase, putative (Trypanosoma cruzi (strain CL Brener)) (UniProt Q4DSP6); assay: Trypanosoma cruzi tyrosyl tRNA synthetase (TcYRS) _High Tyrosine SOP; type: functional; settings: 30 µM; also: in the data most compounds retested in dose-response had high values
# T4 sequence (whole entry): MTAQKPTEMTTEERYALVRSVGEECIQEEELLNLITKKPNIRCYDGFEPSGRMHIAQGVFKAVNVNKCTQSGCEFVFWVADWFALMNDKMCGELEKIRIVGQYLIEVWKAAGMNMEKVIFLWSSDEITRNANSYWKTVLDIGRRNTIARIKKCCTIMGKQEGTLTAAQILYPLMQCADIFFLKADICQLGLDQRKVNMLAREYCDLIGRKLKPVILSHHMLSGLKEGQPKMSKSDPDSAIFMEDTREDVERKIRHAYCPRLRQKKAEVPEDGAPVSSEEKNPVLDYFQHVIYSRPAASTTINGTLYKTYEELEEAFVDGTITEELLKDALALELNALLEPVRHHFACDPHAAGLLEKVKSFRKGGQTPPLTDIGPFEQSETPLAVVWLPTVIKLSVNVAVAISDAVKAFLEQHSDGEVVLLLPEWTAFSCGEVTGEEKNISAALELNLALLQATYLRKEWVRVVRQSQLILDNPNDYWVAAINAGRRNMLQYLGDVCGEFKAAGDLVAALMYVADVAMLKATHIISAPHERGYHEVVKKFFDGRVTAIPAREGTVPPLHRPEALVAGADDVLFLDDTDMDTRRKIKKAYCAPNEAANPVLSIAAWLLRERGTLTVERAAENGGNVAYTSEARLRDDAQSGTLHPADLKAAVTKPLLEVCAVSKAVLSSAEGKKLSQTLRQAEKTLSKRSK
# [8] = target: T4, Tyrosyl-tRNA synthetase, putative (Trypanosoma cruzi (strain CL Brener)); assay: Trypanosoma cruzi tyrosyl tRNA synthetase (TcYRS) SOP; type: functional; settings: 30 µM
# [9] = target: Chromo domain-containing protein 1 (Saccharomyces cerevisiae (strain ATCC 204508 / S288c) (Baker's yeast)) (UniProt P32657); assay: ScCHD-1 Enzyme Inhibition Assay; type: functional; settings: 30 µM; also: in the data most compounds retested in dose-response had high values
# Sequence of Chromo domain-containing protein 1 (Saccharomyces cerevisiae (strain ATCC 204508 / S288c) (Baker's yeast)) (P32657 whole entry, the tested form may be a part): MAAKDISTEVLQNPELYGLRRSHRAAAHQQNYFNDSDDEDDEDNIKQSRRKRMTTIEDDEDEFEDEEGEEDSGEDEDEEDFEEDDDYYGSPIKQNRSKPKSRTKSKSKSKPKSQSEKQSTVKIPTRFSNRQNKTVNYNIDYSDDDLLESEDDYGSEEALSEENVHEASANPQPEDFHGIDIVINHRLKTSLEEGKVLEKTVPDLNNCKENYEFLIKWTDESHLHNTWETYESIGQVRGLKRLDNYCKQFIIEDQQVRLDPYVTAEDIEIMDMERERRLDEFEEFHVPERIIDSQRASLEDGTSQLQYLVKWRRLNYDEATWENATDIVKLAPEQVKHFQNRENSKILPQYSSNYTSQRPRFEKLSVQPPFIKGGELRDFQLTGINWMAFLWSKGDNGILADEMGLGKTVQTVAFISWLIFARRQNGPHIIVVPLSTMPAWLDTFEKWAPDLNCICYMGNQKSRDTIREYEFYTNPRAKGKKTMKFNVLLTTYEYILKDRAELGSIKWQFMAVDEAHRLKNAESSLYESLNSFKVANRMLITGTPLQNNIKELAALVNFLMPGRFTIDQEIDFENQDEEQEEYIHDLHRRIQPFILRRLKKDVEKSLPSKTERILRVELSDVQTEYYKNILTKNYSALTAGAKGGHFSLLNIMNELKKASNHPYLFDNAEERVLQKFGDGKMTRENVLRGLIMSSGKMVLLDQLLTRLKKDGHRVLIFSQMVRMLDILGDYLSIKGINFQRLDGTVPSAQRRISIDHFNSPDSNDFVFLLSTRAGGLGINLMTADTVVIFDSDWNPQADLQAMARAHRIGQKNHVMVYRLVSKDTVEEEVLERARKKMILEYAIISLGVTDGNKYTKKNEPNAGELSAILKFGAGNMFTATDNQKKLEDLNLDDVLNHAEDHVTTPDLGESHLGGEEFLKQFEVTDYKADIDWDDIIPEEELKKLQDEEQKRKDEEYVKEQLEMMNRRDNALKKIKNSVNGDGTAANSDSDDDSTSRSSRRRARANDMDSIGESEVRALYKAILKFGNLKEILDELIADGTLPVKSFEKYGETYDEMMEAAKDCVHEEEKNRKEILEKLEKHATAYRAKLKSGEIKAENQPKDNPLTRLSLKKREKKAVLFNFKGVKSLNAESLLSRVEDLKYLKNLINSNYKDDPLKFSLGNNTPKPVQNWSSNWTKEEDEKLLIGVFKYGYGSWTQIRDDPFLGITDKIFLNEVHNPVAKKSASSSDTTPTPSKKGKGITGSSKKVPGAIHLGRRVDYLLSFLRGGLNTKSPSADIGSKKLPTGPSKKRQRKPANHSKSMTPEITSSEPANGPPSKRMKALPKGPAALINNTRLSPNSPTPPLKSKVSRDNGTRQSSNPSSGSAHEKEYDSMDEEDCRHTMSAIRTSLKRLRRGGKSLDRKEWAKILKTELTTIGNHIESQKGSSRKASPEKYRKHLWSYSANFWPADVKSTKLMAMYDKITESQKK
# Sequence of Protein translocase subunit SecA (Escherichia coli (strain K12)) (P10408 whole entry): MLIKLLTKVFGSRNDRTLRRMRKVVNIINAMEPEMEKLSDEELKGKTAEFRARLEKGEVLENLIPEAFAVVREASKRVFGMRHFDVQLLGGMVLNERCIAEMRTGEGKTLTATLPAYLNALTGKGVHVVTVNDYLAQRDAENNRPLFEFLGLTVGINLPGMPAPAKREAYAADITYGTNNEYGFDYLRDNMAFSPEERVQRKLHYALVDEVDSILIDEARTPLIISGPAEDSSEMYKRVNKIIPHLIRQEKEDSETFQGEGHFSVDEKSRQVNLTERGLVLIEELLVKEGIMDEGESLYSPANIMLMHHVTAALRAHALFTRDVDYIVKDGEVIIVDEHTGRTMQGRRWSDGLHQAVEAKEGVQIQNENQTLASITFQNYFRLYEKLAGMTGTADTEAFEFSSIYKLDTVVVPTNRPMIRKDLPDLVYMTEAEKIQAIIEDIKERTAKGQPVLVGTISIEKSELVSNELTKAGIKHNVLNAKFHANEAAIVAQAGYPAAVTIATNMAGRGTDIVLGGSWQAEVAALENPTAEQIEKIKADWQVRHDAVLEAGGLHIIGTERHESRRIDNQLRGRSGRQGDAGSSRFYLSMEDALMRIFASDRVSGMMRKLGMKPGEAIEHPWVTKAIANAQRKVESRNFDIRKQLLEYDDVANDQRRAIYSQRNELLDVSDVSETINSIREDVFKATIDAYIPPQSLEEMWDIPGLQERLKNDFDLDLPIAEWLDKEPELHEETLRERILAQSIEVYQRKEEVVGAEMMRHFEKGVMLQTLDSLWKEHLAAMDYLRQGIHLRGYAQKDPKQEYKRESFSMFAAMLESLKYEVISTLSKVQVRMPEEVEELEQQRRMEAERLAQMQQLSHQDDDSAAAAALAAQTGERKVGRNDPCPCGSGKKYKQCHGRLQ
# Sequence of Sialic acid-binding Ig-like lectin 9 (Homo sapiens) (Q9Y336 whole entry): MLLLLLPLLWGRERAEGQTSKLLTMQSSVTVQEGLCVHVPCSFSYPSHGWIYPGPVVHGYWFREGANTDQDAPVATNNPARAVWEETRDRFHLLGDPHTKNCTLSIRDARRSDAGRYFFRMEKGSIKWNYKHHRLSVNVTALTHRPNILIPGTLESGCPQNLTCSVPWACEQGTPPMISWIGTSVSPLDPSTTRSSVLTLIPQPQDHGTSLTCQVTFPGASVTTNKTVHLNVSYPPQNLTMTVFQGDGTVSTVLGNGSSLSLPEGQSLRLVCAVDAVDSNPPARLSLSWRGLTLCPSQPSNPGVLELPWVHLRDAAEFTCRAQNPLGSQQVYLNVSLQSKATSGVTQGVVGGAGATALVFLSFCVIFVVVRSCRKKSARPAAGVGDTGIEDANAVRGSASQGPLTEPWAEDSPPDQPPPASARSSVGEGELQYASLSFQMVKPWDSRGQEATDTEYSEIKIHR
Structure (SMILES),Percent Effect [1] [%],Percent Effect [2] [%],Percent Effect [3] [%],Percent Effect [4] [%],Percent Effect (Trypanosoma cruzi) [%],Percent Effect [5] [%],Percent Effect [6] [%],Percent Effect (Homo sapiens) [%],Percent Effect [7] [%],Percent Effect [8] [%],Percent Effect [9] [%]
CC(C)C(C(=O)N1CCC(N(C)c2cccnn2)CC1)n1cncn1 (stereo not drawn),-2.45,0,-10.6,4.35,-3.49,4.01,9.01,11.7,-0.493,1.24,6.08
CN(CC1CN(Cc2cn3ccsc3n2)CCO1)c1cccnn1 (stereo not drawn),-3.37,26,-3.91,-12.4,-7.54,1.47,23.5,15,4.76,21.2,-26.4
CC(C)CCn1[nH]c(CNc2ccccc2)nc1=O,-2.4,2.63,4.53,4.24,-9.06,2.37,16.2,2.77,2.13,2.6,4.81
c1ccc2c(N3CCCCC3Cn3cncn3)ncnc2c1 (stereo not drawn),-4.99,2.67,-0.541,0.114,-0.876,3.12,8.54,16.2,2.73,6.17,-6.35
CN(CCNC(=O)N1CCN(Cc2ccon2)CC1)C1CCCC1,-7,2.67,3.19,-0.946,1.85,4.69,-2.27,4.26,4.92,8.64,-1.28
CC(C)C(=O)N1CCN(Cc2csc(-c3ncccn3)n2)CC1,-3.04,0,9.34,3.09,1.27,0,11.4,2.18,4.25,10.4,-1.19
CC(=O)N1CCN(C(=O)c2cc(-n3cnnn3)ccc2Cl)CC1,-7.31,2.63,-6.84,0.287,-2.63,-4.73,6.04,9.34,-2.13,-2.6,0.334
Cn1cc(CN2CC[C@H](O)[C@@H]2Cc2ccncc2)cn1,-8.41,5.41,-33.1,-9.45,-0.293,-0.955,1.66,26.4,-1.08,-2.56,3.16
